The text below walks through data of PubChem BioAssay (NCI).

Compounds without any hit were thinned out: in the full panel of roughly 83,000, 20% have a hit.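 Interpretation: 100, growth as untreated; towards 0, rising growth inhibition; 0, no net growth; 0 to -100, cell death. Compounds scoring below 10 were considered active.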 Values without a mark were called inactive. Activity calls are given as the source filed them.

The subject of the experiment is MDA-MB-468 breast. Kind of experiment: NCI-60 one-dose screen, 48 h (100 = growth as untreated, 0 = no growth, -100 = all killed). To be noted: 10 µM unless noted.
With `COc1ccc2c(c1)cn1c3ccc(OC)cc3[nH]c(=O)c21`, the growth was -12% (active).
As for `Nc1ncc([N+](=O)[O-])cn1`, the growth was 96.2%.
`CSc1nc(=O)n(Cc2ccc(F)cc2)c(=O)n1Cc1ccc(C)cc1`: the growth was 112%.
Consider `CC[C@@]1(O)C(=O)OCc2c1cc1n(c2=O)Cc2c-1nc1ccccc1c2/C=N/OC(C)(C)C`, for which the growth was -44.5% (active).
The value for `C#Cc1nc(/C=C/CCCCCCC(=O)NO)cs1` was 54.8%.
Take `CN1CCN(c2ccc3nc(-c4ccc5nc(-c6ccc(OCCC(C)(C)C)cc6)[nH]c5c4)[nH]c3c2)CC1`: the growth was -17.9% (active).
Then `CCCCn1c(=O)[nH]c2c(c1=O)C(c1ccc(Cl)cc1)c1c([nH]c(=O)n(CCCC)c1=O)N2`, with 108%; and `COC(=O)c1ccc(Cn2cnc3c(N)ncnc32)cc1`, with 106%.
Consider `Cn1cc(-c2nonc2-c2cn(C)c3ccc(F)cc23)c2ccccc21`, for which the growth is 0.775% (active).
On to `COc1ccc(/C=C(/C(=O)n2cnnn2)c2cc(OC)c(OC)c(OC)c2)cc1`, for which the growth was 13.6%.
`N#C/C(=C\c1ccc(F)cc1)n1nc2cccc(F)c2n1`: the growth is 21.6%.
As for `COc1ccc(-c2c(C)nn3c(NCCN4CCOCC4)cc(C)nc23)cc1OC`, the growth is 96.3%.
Consider `N#C/C(=N\Nc1ccccc1)C(=O)Nc1cc(-c2ccccc2)nn1-c1ccccc1`, for which the growth is -3.2% (active).
`O=c1ccc2nc(-c3ccccn3)nn(-c3ccccc3)c-2c1`: the growth is -32.1% (active).
Then `O=C(Nc1cccc(C(F)(F)F)c1)N1CCN(c2cc(-c3cn(-c4ccccc4)nc3-c3cccc(O)c3)ccn2)CC1`, with 32.5%.
